Each structure is given as a SMILES string. Active and inactive are the calls of the source.

Assay [1] can be described thus: E. coli DRC41 culture turbidity changes, primary screen, E. coli filamentation inducer project, strain DRC41, OD650, 48 h (AID 1152).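 Note: E. coli MC1000 strain DRC41 lacking acrAB efflux pump and sulA.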 To be noted: E. coli DRC41 (acrAB sulA), higher = more signal, called active from +8 up or from −8 down.
Assay [2] in a line: small-molecule binders of probe aLefty1, primary screen, biochemical, small-molecule microarray, 635/667 nm fluorescence (AID 1153).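 Note: score merges spot fluorescence with signal-to-noise ratio from the scanned slide images.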 The following applies: higher = more signal.
A short description of assay [3]: PSAC antagonists in infected red cells, primary screen, cell-based, P. falciparum Indochina, OD700, 1 h (AID 1154). To be noted: P. falciparum Indochina infected RBC osmotic lysis, higher = more signal, called active from +8 up or from −8 down.
Assay [4] is described as follows: PSAC antagonists in infected red cells, primary screen, cell-based, P. falciparum Indochina, OD700, 2 h (AID 1155).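 Note: lysis reports solute entry through the parasite surface anion channel PSAC; channel blockers reduce lysis of infected cells.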 The following applies: P. falciparum Indochina infected erythrocytes, osmotic lysis OD700; higher = more signal, called active from +8 up or from −8 down.
Assay [5] in a line: osmotic lysis modulators in infected erythrocytes, primary screen, PSAC antagonist project, cell-based, P. falciparum Indochina, OD700, 3 h (AID 1156). The following applies: higher = more signal, called active from +8 up or from −8 down.
Assay [6] in a line: PSAC antagonists in infected red cells, primary screen, cell-based, P. falciparum Indochina, OD700, 18 h (AID 1157). The following applies: P. falciparum Indochina infected erythrocytes, osmotic lysis OD700, 18 h; higher = more signal, called active from +8 up or from −8 down.
A short description of assay [7]: modulators of S6 phosphorylation in cells, primary screen, cell-based, A549, cytoblot, luminescence, serum-stimulated (AID 1158).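 Note: serum-stimulated A549 lung adenocarcinoma cells; signal is phosphorylated S6 detected by cytoblot immunostaining with HRP secondary.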 The following applies: A549 phospho-S6 cytoblot, 5 h, higher = more signal.
For assay [8], the target named is NADPH oxidase 2 (Homo sapiens) (UniProt P04839). As to the kind of experiment: NOX2-dependent H2O2 signal modulators, primary screen, NOX inhibitor project, cell-based, HEK293-NOX2, PMA-stimulated, Amplex Red fluorescence (AID 1159). Note: test concentration not given here. The following applies: 45 min, higher = more signal, called active from +8 up or from −8 down.
Assay [9] concerns the target NADPH oxidase 4 (Homo sapiens) (UniProt Q9NPH5). Briefly: NOX4-dependent H2O2 signal modulators, primary screen, NOX inhibitor project, cell-based, HEK293-NOX4, tetracycline-induced, Amplex Red fluorescence (AID 1160). The following applies: 45 min, higher = more signal, called active from +8 up or from −8 down.
Assay [10] concerns the target NADPH oxidase 5 (Homo sapiens) (UniProt Q96PH1). As to the kind of experiment: NOX5-dependent H2O2 signal modulators, primary screen, NOX inhibitor project, cell-based, HEK293-NOX5, Amplex Red fluorescence (AID 1161). To be noted: HEK293-NOX5, ionomycin, 45 min, higher = more signal.
Assay [11] can be described thus: A549 cell viability effects, profiling panel, calcein-AM fluorescence, 48 h, basal (AID 1162). Note: test concentration not given here. To be noted: higher = more signal.
A short description of assay [12]: adipocyte viability effects, profiling panel, cell-based, 3T3-L1 adipocytes, calcein-AM fluorescence, 48 h, basal (AID 1163). Note: test concentration not given here. To be noted: 3T3-L1 adipocytes viability, higher = more signal.
Assay [13] in a line: HepG2 cell viability effects, profiling panel, calcein-AM fluorescence, 48 h, basal (AID 1164). Note: test concentration not given here. To be noted: higher = more signal.
The nature of assay [14]: MM1S cell viability effects, profiling panel, calcein-AM fluorescence, 48 h, basal (AID 1165).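 Note: viability of MM1S multiple myeloma cells under basal unstimulated conditions; test concentration not given here.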 To be noted: higher = more signal.
Assay [15] in a line: basal RPMI8226 viability, no added stimulus, profiling panel, cell-based, calcein-AM fluorescence, 48 h, PK04 Diversity Set (AID 1166).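 Note: cells grown under basal conditions without added stimulus; test concentration not given here.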 The following applies: RPMI8226 myeloma viability, higher = more signal.
The nature of assay [16]: basal HepG2 mitochondrial membrane potential changes, profiling panel, cell-based, JC-1 fluorescence, 24 h, 100 nL compound (AID 1167). Note: test concentration not given here. The following applies: higher = more signal.
Assay [17] is described as follows: basal 3T3-L1 adipocyte mitochondrial potential changes, profiling panel, cell-based, JC-1 fluorescence, 3T3-L1 adipocytes, 24 h, 100 nL compound (AID 1168). Note: test concentration not given here. To be noted: JC-1 mitochondrial fluorescence, higher = more signal, called active from +8 up or from −8 down.
Assay [18] in a line: basal RPMI8226 mitochondrial membrane potential changes, profiling panel, cell-based, JC-1 fluorescence, 24 h, 100 nL compound (AID 1169). Note: test concentration not given here. To be noted: RPMI8226 myeloma, JC-1 mitochondrial potential fluorescence, higher = more signal.
Assay [19] is described as follows: basal MM1S mitochondrial membrane potential changes, profiling panel, cell-based, JC-1 fluorescence, 24 h, 100 nL compound (AID 1170). Note: test concentration not given here. To be noted: higher = more signal.
Assay [20] can be described thus: A549 lung cancer cell viability effects, profiling panel, resazurin fluorescence, 24 h, PK04 Diversity Set (AID 1171). Note: test concentration not given here. The following applies: higher = more signal, called active from +8 up or from −8 down. For orientation: Resazurin is reduced to fluorescent resorufin, in cell work by metabolically active cells.

NADPH oxidase 2 (Homo sapiens), sequence (P04839 whole entry, looked up): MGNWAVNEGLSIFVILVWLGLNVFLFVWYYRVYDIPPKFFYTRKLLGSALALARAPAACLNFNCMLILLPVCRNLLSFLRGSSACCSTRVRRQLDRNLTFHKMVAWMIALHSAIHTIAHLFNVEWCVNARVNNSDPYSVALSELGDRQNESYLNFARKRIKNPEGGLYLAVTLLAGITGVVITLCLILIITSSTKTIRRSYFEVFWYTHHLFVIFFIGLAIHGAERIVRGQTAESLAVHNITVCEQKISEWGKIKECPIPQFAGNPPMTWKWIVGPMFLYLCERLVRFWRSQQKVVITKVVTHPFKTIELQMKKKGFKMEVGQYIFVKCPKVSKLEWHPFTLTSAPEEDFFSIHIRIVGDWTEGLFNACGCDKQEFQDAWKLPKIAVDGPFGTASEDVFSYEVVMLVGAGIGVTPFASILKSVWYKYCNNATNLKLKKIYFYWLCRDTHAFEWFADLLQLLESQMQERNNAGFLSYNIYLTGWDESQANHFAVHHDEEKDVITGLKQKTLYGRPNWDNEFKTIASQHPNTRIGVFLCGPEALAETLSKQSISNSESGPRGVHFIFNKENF
NADPH oxidase 5 (Homo sapiens), sequence (Q96PH1 whole entry, looked up): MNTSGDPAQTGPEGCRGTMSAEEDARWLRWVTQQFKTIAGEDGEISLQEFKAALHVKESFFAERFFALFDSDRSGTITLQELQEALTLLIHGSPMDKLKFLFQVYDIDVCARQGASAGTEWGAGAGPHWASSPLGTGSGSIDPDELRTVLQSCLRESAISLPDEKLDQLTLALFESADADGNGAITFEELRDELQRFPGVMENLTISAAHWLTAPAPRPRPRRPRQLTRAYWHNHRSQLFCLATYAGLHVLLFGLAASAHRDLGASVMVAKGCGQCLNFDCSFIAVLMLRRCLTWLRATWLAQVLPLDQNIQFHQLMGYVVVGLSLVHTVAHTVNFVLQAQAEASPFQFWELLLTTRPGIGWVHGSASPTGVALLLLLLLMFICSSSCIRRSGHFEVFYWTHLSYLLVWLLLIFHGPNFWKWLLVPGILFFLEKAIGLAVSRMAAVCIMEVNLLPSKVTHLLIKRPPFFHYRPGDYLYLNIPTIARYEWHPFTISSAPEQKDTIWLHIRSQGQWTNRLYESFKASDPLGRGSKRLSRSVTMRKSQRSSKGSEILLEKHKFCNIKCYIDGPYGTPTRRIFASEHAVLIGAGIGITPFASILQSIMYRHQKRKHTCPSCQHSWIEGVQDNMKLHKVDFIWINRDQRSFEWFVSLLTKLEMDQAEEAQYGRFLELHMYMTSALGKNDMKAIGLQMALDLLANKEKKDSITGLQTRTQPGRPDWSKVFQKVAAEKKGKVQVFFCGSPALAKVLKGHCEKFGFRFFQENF
NADPH oxidase 4 (Homo sapiens), sequence (Q9NPH5 whole entry, looked up): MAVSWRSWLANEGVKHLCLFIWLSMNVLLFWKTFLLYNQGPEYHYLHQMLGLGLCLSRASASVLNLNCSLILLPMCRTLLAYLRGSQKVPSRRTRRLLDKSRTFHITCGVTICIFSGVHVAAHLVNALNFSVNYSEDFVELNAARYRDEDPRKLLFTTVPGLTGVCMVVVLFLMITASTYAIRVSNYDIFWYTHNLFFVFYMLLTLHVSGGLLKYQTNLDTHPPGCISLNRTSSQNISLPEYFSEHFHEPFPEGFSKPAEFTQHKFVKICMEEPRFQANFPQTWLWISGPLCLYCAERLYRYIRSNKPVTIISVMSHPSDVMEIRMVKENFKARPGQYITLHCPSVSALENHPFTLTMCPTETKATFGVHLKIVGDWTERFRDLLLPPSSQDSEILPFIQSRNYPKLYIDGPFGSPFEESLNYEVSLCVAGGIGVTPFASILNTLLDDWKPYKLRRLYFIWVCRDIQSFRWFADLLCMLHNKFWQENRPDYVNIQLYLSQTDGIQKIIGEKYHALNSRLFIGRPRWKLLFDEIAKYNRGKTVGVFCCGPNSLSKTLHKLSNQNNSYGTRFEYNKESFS

Take `O=C1C=CC(=O)[C@@H]2CC(COc3ccccc3)=C3[C@@H](CCc4ccccc4)OB(O)C[C@@H]3[C@H]12`: the z-score in assay [1] is -0.365 (inactive); in [3] it was 3.41 (inactive); in [4] it was -0.0365 (inactive); in assay [5], -0.0433 (inactive); in assay [6], 0.0107 (inactive); in [7], 0.0482. In addition, the z-score is -0.511 (inactive) in assay [8]; -3.32 (inactive) in assay [9]; -5.88 in assay [10]; -0.491 in assay [11]; -1.23 in assay [12]; -0.478 in assay [13]. For the same molecule, the z-score is -3.22 in assay [14]; -3.95 in [15]; -3.77 in assay [16]; -1.83 (inactive) in assay [17]; -1.01 in assay [18]; -2.46 in [19]. In addition, the z-score in [20] was -0.108 (inactive). In assay [2], this molecule gave a composite z-score of 0.0491.

Take `CC(=O)Nc1cc(Br)ccc1C(=O)O`: the z-score in [1] is -0.657 (inactive); in assay [3], 0.552 (inactive); in [4], 0.501 (inactive); in assay [5], -0.904 (inactive); in assay [6], 0.305 (inactive); in assay [7], -0.107. Moreover, the z-score in [8] is 0.385 (inactive); in assay [9], -0.128 (inactive); in assay [10] it was -0.269; in [11], 0.665; in assay [12], 0.747; in assay [13], 0.332. The z-score in assay [14] is -0.906; in assay [15] it was -0.178; in assay [16], -0.598; in [17] it was -0.672 (inactive); in assay [18] it was -0.685; in assay [19], 1.05. Besides, the z-score in assay [20] was -0.243 (inactive). In addition, in assay [2], the composite z-score turned out to be 0.0494.

Take `COc1ccc([Si](C)(C)[C@H]2[C@H](CC(=O)N(CCO)Cc3ccccc3)O[C@@]3(C(=O)N(Cc4cccc(N5CCC5=O)c4)c4ccccc43)[C@@H]2C)cc1`: the z-score in assay [1] is 2.2 (inactive); in assay [3], 11.6 (active); in [4] it was 1.88 (inactive); in assay [5], -0.614 (inactive); in [6], -0.356 (inactive); in [7], 0.408. The z-score in [8] was 0.804 (inactive); in [9], 0.957 (inactive); in assay [10], 1.43; in [11], -1.42; in assay [12], 1.48; in assay [13] it was -1.93. Besides, the z-score in assay [14] was -1.6; in [15], -4.08; in assay [16] it was 0.967; in assay [17], 0.498 (inactive); in assay [18], -0.873; in assay [19], -1.27. Moreover, the z-score in assay [20] was -1.97 (inactive). Further, in assay [2], the composite z-score was found to be 0.356.

Regarding `COC(=O)c1ccc(C23CC2(C(NP(=O)(c2ccccc2)c2ccccc2)c2ccccc2)C3)cc1` (stereo not given), the z-score in [1] was -0.402 (inactive); in assay [3] it was 7.74 (inactive); in [4], 0.191 (inactive); in assay [5], -0.279 (inactive); in assay [6], -1.02 (inactive); in assay [7], 1.36. The z-score is -0.489 (inactive) in assay [8]; -0.652 (inactive) in assay [9]; -4.37 in [10]; 0.766 in assay [11]; 0.406 in assay [12]; 1.48 in assay [13]. Besides, the z-score is -2.06 in [14]; -3.34 in [15]; 3.7 in [16]; 0.711 (inactive) in assay [17]; -0.369 in assay [18]; -1.45 in [19]. Besides, the z-score in [20] is -0.416 (inactive). The same molecule returned a composite z-score in assay [2] of 1.08.

On to `C=CC[C@@]1(C(=O)N2CCOCC2)N=C(c2ccc(OCCCO)cc2)O[C@@H]1c1ccccc1N=[N+]=[N-]`, for which the z-score was 0.483 (inactive) in assay [1]; 35.1 (active) in [3]; 28.1 (active) in assay [4]; 3.17 (inactive) in assay [5]; 7.41 (inactive) in assay [6]; 1.92 in assay [7]. In addition, the z-score in assay [8] was -2.14 (inactive); in assay [9], -0.164 (inactive); in assay [10] it was -2.02; in assay [11], -0.168; in [12], 1.02; in assay [13], 0.249. Moreover, the z-score is -0.791 in assay [14]; -1.96 in assay [15]; 1.38 in assay [16]; 1.57 (inactive) in [17]; -0.97 in assay [18]; -1.71 in assay [19]. Also, the z-score in assay [20] was -0.915 (inactive). The same molecule had a composite z-score in assay [2] of 0.571.

Take `Cc1ccc(S[C@]2(C(=O)NCC(C)C)CC(=O)N(Cc3ccccc3Cl)[C@@H]2c2ccc(CO)cc2)cc1`: the z-score in [1] is -0.132 (inactive); in assay [3], 1.14 (inactive); in assay [4], 0.61 (inactive); in [5] it was -0.23 (inactive); in [6], 0.0839 (inactive); in [7], 0.534. Besides, the z-score in assay [8] is -1.85 (inactive); in [9], 0.717 (inactive); in assay [10], -0.393; in assay [11] it was 1.63; in [12] it was 0.114; in assay [13], -0.45. Besides, the z-score is -0.226 in assay [14]; 0.845 in assay [15]; -0.595 in assay [16]; -0.254 (inactive) in assay [17]; -0.492 in assay [18]; 0.767 in assay [19]. In addition, in [20], the z-score is -0.0989 (inactive). For the same molecule, the composite z-score in assay [2] was -0.188.

With `COC(=O)C(CC#Cc1ccc2c(c1)[C@]1(C(=O)N2)[C@H](C(=O)NC[C@H](O)c2ccccc2)[C@H]2C(=O)O[C@H](c3ccccc3)[C@H](c3ccccc3)N2[C@@H]1c1ccc(OCCO)cc1)C(=O)OC`, the z-score was -0.658 (inactive) in assay [1]; 5.95 (inactive) in assay [3]; 2.11 (inactive) in assay [4]; 0.0313 (inactive) in [5]; 1.1 (inactive) in [6]; 0.161 in assay [7]. Moreover, the z-score is 1.39 (inactive) in assay [8]; 0.865 (inactive) in assay [9]; 1.41 in assay [10]; 1.07 in [11]; 0.55 in [12]; 0.0255 in [13]. Besides, the z-score in assay [14] was -1.17; in assay [15], 0.0736; in assay [16] it was -1.06; in assay [17], 1.04 (inactive); in assay [18], -0.94; in assay [19], -1.15. The z-score in assay [20] is 0.199 (inactive). Besides, the composite z-score in assay [2] turned out to be 1.78.

Take `CC(C)N1C(=O)[C@@]2(c3ccc([N+](=O)[O-])cc3)CC(=O)N(CC34CC5CC(CC(C5)C3)C4)[C@@H]2c2ccc(CO)cc21`: the z-score is 0.0258 (inactive) in assay [1]; 0.297 (inactive) in assay [3]; 0.328 (inactive) in assay [4]; 0.0625 (inactive) in assay [5]; 0.131 (inactive) in assay [6]; -0.561 in assay [7]. Also, the z-score was 0.306 (inactive) in assay [8]; -0.0646 (inactive) in [9]; 0.607 in [10]; 0.192 in assay [11]; -1.22 in [12]; 1.36 in [13]. Also, the z-score in [14] was 0.496; in [15], 0.13; in [16], 0.396; in [17], 0.888 (inactive); in assay [18] it was -0.361; in assay [19] it was -0.512. In assay [20], the z-score was -0.695 (inactive). The composite z-score in assay [2] is 1.04.

With `Cc1cc(C)c(C(O)C2C=CC3C(=O)N(C)C(=O)C3N2Nc2ccccc2)c(C)c1` (stereo not given), the z-score is -1.52 (inactive) in assay [1]; 0.277 (inactive) in [3]; 0.519 (inactive) in assay [4]; -0.168 (inactive) in [5]; 1.03 (inactive) in assay [6]; -0.858 in [7]. For the same molecule, the z-score is -0.802 (inactive) in assay [8]; -3.6 (inactive) in [9]; -1.96 in assay [10]; -1.02 in [11]; -0.904 in assay [12]; -0.798 in assay [13]. Moreover, the z-score in assay [14] was -0.305; in assay [15], -0.681; in assay [16] it was -1.73; in [17] it was -1 (inactive); in [18], -0.207; in assay [19] it was 0.434. Besides, the z-score in assay [20] is -0.551 (inactive). In assay [2], this molecule showed a composite z-score of 1.5.

(Values after PubChem BioAssay.)
